Compounds with a hit are over-represented: about 19% of the library has one in this group of screens.
HT1080NT lethal: kills 2HG-producing HT-1080-NT fibrosarcoma cells; HT-1080-NT fibrosarcoma viability, CellTiter-Glo ATP luminescence, 48 h; Potency, µM (highest dose often 46.1 µM), inactives show at the highest dose activity, negative = less viability, actives largely listed as cytotoxic; hit rate 1.6% among 360,000; AID 686970;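 also: NT is the 2HG producing partner of a matched IDH1 knockdown line; potency is read from the fitted curve at half-maximal effect; 0% = DMSO-treated cells and -100% = media-only wells without cells; nearly all actives have a fitted effect of over 55% in size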
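Read-out is CellTiter-Glo luminescence after 10 minutes at room temperature, following 48 hours' compound treatment of HT-1080-NT cells (750 cells/well, RPMI, 5% FBS, 37 degrees C).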
IL-1B inflam inh: inhibitors of inflammasome signaling (IL-1 beta secretion); THP-1 LPS/ATP IL-1B secretion, AlphaLISA, 16 h; stronger effect = lower value; activity change, % at 57.5 µM; hit rate 4.7% among 360,000; in the data active = activity change below about -50%; inconclusive = mostly about -30% to -49%
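Secreted IL-1B measured by AlphaLISA bead assay after 16 h compound exposure of THP-1 cells; compounds (final up to 57.5 uM) added 1 h before LPS (250 ng/mL) and ATP (1.25 mM) stimulation; lower signal means less secretion.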
TDP1 cell noCPT: qHTS for Inhibitors of human tyrosyl-DNA phosphodiesterase 1 (TDP1): qHTS in cells in absence of CPT; DT40 Tdp1-/- hTDP1 cells, no CPT, ATP luminescence, 48 h; Potency, µM (highest dose often 46.2 µM), inactives show at the top dose activity change, negative = growth inhibition, usual class: inhibitors; hit rate 15% among 420,000; AID 686978, 2013; also: potency is read from the fitted curve at half-maximal effect; nearly all actives have a fitted effect of over 55% in size
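A cellular qHTS used chicken DT40 cells lacking endogenous Tdp1 but carrying stably transfected human TDP1. Compounds were applied without camptothecin, and cell growth kinetics were judged by ATP-dependent luminescence after ≥48 hr.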
TDP1 cell CPT: DT40-hTDP1 cell growth loss with CPT; chicken DT40 Tdp1-/-;hTDP1 cells + 20 nM CPT, ATP luminescence, 48 h; Potency, µM (top dose mostly 46.2 µM), for inactives: at the highest dose activity change, negative = growth inhibition, usual class: inhibitors; hit rate 12% among 420,000; also: potency is read from the fitted curve at half-maximal effect; nearly all actives have a fitted effect of over 55% in size
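Chicken DT40 Tdp1-/- cells stably complemented with human TDP1 were seeded at 400 cells/well in medium containing 20 nM camptothecin, exposed to pin-transferred compounds, and grown at 37 °C for at least 48 hr. Viability was read as ATP luminescence.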
HT1080 IDH1KD tx: HT-1080 IDH1 knockdown cell toxicity (counter line) | HT-1080 IDH1 knockdown viability, ATP luminescence, 48 h | Potency, µM (highest dose often 46.1 µM), for inactives: at the highest dose activity, negative = toxicity, most hits filed as cytotoxic | hit rate 2% among 360,000 | AID 686971;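 also: potency is read from the fitted curve at half-maximal effect; 0% = DMSO wells and -100% = cell-free medium wells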
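In this qHTS, HT-1080 cells depleted of IDH1 are exposed for 48 h at 37 °C to compound titrations. Toxicity is scored from CellTiter-Glo luminescence, with DMSO as full viability and medium alone as none.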
The depositor's hits bear a star; ? = inconclusive; . = no result shown; [ ] = remark or other dose. Unless noted, calls follow the shape of the dose curve; as a rule, active = well fitted curve in the direction sought with a large enough effect; inconclusive = small, poorly fitted or top-dose-only effect, or another doubt; inactive = no such curve, though single readings can be large; an effect the other way counts as inactive or inconclusive. Unless noted, % is scaled to controls: 0 for no effect and ±100 for the full control effect.

SMILES	HT1080NT lethal	IL-1B inflam inh	TDP1 cell noCPT	TDP1 cell CPT	HT1080 IDH1KD tx
COc1cc(Nc2c3ccccc3nc3ccccc23)cc(OC)c1OC	10µM*	-95*	5.2µM*	7.3µM*	?
CSc1nnc2n(-c3ccccc3)c(=O)c3c4c(sc3n12)CCC4	-8%	-6	-37%	-12%	-14%
CCc1ccc(-c2cc(C(=O)Nn3cnnc3)c3ccccc3n2)cc1	10µM*	26	13µM*	7.3µM*	14µM*
CCOC(=O)/C(C#N)=C/c1c(N2CCN(CC)CC2)nc2c(C)cccn2c1=O	-4%	-18	-4%	-15%	-4%
Cc1occc1C(=O)Nc1cccc([N+](=O)[O-])c1C	11%	?	10%	-19%	1%
Cc1nnc(SCC(=O)N(CCC#N)c2ccc3c(c2)OCCO3)s1	9%	-8	7%	1%	9%
COc1ccc(N(C(C)C(=O)NCCSCc2cccc(Cl)c2)S(C)(=O)=O)cc1 (stereo not drawn)	-2%	-7	?	?	-2%
Cc1ccc2[nH]cc(CCNC(=O)C3CCCO3)c2c1 (stereo not drawn)	-2%	-17	-10%	-10%	-1%
C=Cc1ccc(Cn2c(=O)n(-c3ccc(C)cc3)c(=O)c3c2c2cc(OC)ccc2n3C)cc1	.	.	26µM*	?	.
Cc1ccc(Cl)cc1NC(=O)C1CCN(C(=O)c2cnn(-c3ccccc3)c2-n2cccc2)CC1	.	.	21µM*	-30%	.
COc1ccc(NC(=S)N2CCCN(Cc3cccc(Cl)c3)C2)cc1	-12%	-64*	16µM*	?	-14%
CC(=O)Nc1ccc(S(=O)(=O)N2CCCc3ccccc32)cc1	8.9µM*	54	9.2µM*	6.5µM*	7.1µM*
Cc1sc2ncnc(N3CCC(C(=O)NNC(=O)COc4ccc(Br)cc4)CC3)c2c1C	-10%	-1	23µM*	?	-5%
COc1ccc(NS(=O)(=O)c2cccc(NC(=O)C3=NN(c4ccccc4)C(=O)CC3)c2)cc1	?	13	15µM*	?	?
Cc1cccc(NC(=S)N(Cc2cccs2)Cc2cc3cc(C)cc(C)c3[nH]c2=O)c1	5%	3	9.2µM*	13µM*	4%
COC(=O)C1=C(C)N(c2ccc(C)cc2)/C(=C/c2cccs2)C1=O	-1%	-2	26µM*	?	8%
CC(=O)Nc1ccc(-c2nnc3n(Cc4ccc(C)cc4)c(=O)c4ccccc4n23)cc1	.	.	-20%	-21%	.
O=c1[nH]nc(Sc2ccccc2)c(=S)[nH]1	5%	-5	-28%	-16%	8%
Cc1ccc2ncccc2c1	22%	22	-10%	-5%	2%
COc1ccccc1CN1COc2ccc3c(oc(=O)c4ccccc43)c2C1	.	.	23µM*	?	.
Cc1cnc(CNC(=O)C2CCC(=O)N(CCc3ccc(Cl)cc3)C2)cn1 (stereo not drawn)	4%	0	3%	-17%	10%
COc1ccc(CNC(=O)c2nccnc2CO)cc1	-4%	43	-1%	8%	10%
Cc1ccccc1Cn1c(COc2ccc(Cl)cc2)nc2ccccc21	.	.	13µM*	?	.
CCOc1ccccc1C(=O)OCC(=O)Nc1nnc(-c2ccccc2)o1	-3%	15	16µM*	?	-14%
O=C(NCC1CCOCC1)c1cccc2c(-c3cccnc3)coc12	2%	-7	?	-29%	1%
SMILES	HT1080NT lethal	IL-1B inflam inh	TDP1 cell noCPT	TDP1 cell CPT	HT1080 IDH1KD tx
CN(C(=O)COC(=O)CCc1c[nH]c2ccccc12)c1ccccc1	-1%	0	-15%	-33%	3%
Cc1ccc(C)c(OCC(O)CN2C(C)CCCC2C)c1 (stereo not drawn)	-6%	20	?	23µM*	?
O=C(Nc1ccc(OC(F)(F)F)cc1)c1nc2ccccc2nc1N1CCCCC1	.	.	-15%	-25%	.
CCOCCCN(Cc1cc2cc(C)cc(C)c2[nH]c1=O)C(=O)N(CC)CC	5%	22	16µM*	15µM*	8%
Cc1cccc(-c2cnc(C(O)c3ccc(-c4ccccc4)cc3)[nH]2)c1 (stereo not drawn)	?	-2	23µM*	23µM*	?
CC(/C=C/c1ccccc1)=N\NC(=O)c1ccncc1	9%	-6	-14%	-19%	?
Cc1c(N)cccc1-c1nc2ccccc2[nH]1	9%	4	-16%	-18%	10%
CCC(=O)C(C#N)(c1ccc(OC)c(OC)c1)C(C)C (stereo not drawn)	10%	13	13%	-13%	15%
CCN(C(=S)NC(=O)c1ccccc1Br)C1CCCCC1	7%	0	?	16µM*	3%
Nc1cc(N2CCCC2)c(Cl)cc1[N+](=O)[O-]	-9%	-23	?	-13%	-1%
COc1ccc(C)cc1NC(=O)C(=O)NCCc1csc2nc(-c3ccccc3F)nn12	.	.	-26%	-6%	.
CCCN(C(=O)C1CC(=O)N(c2ccccc2C(C)CC)C1)C1CCS(=O)(=O)C1 (stereo not drawn)	4%	2	-6%	-8%	6%
Cc1ccc(-n2ncc(C(=O)Nc3cc(Cl)ccc3Cl)c2C2CCNCC2)cc1	-1%	0	23µM*	23µM*	?
CC(C)(C)OC(=O)C[C@H]1C/C=C\C[C@@H](CC(=O)N[C@H](CO)Cc2ccccc2)C(=O)NC[C@H](c2ccccc2)OC1=O	8%	-3	23µM*	?	3%
COCCNc1cc(-c2ccccc2C)ncn1	.	.	31%	8%	.
Cc1cc(S(=O)(=O)N2CCN(CC(=O)N(C)Cc3ccccc3)CC2)ccc1Br	3%	?	15µM*	?	-12%
O=C(NC(=S)N(Cc1ccccc1)c1ccccn1)C1CC1	4%	13	13%	?	-3%
COc1cc2c(NC3CCN(C)CC3)nc(N3CCCN(C)CC3)nc2cc1OCC1CCNCC1	.	.	-14%	-4%	.

Screening results (PubChem)
